Reference: PubChem BioAssay (NCI)
About 83,000 compounds went through this panel and 20% of them were active in at least one assay; those are over-represented in the sample as a whole.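 Negative percent growth values reflect cell death: -40 means 40% of the cells present at the start died, and -100 means all died.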 Active and inactive are the calls of the source. Rule for the calls: active = growth percent below 10; inactive = the rest.

Key:
Assay in all cases: NCI-60 one-dose screen, 48 h (100 = growth as untreated, 0 = no growth, -100 = all killed)
Conditions in all cases: 10 µM unless noted
HCT-15 colon = tested on: HCT-15 colon
HT29 colon = tested on: HT29 colon
SNB-75 CNS = tested on: SNB-75 CNS
SNB-19 CNS = tested on: SNB-19 CNS
U251 CNS = tested on: U251 CNS
PC-3 prostate = tested on: PC-3 prostate
SK-MEL-5 melanoma = tested on: SK-MEL-5 melanoma
UACC-62 melanoma = tested on: UACC-62 melanoma
LOX IMVI melanoma = tested on: LOX IMVI melanoma
SK-MEL-28 melanoma = tested on: SK-MEL-28 melanoma
SK-MEL-2 melanoma = tested on: SK-MEL-2 melanoma
EKVX NSCLC = tested on: EKVX NSCLC
SN12C renal = tested on: SN12C renal
UO-31 renal = tested on: UO-31 renal
TK-10 renal = tested on: TK-10 renal
ACHN renal = tested on: ACHN renal
CAKI-1 renal = tested on: CAKI-1 renal
CCRF-CEM leukemia = tested on: CCRF-CEM leukemia
MOLT-4 leukemia = tested on: MOLT-4 leukemia

Measured: growth

C=C1C(=O)O[C@H]2[C@H]1CC/C(COC(=O)NCc1c[nH]c3ccc(Cl)cc13)=C\CC[C@@]1(C)O[C@@H]21
inactive: SNB-19 CNS 32.3%
active: HCT-15 colon -60.2% | HT29 colon -78.8% | SNB-75 CNS -6.74% | U251 CNS -3.11% | PC-3 prostate 9.72% | SK-MEL-5 melanoma -17.6% | UACC-62 melanoma -73.8% | LOX IMVI melanoma -76.3% | SK-MEL-28 melanoma -63% | SK-MEL-2 melanoma -6.51% | EKVX NSCLC -22.4% | SN12C renal -60.1% | UO-31 renal -99.6% | TK-10 renal -53.9% | ACHN renal -98% | CAKI-1 renal -96.4% | CCRF-CEM leukemia -11.1% | MOLT-4 leukemia 3.46%

Cn1ccnc1C(=O)/C=C/c1ccc(CC(=O)Nc2ccc(F)cc2)cc1
active: HT29 colon -26% | SNB-75 CNS -7.25% | U251 CNS 9.49% | CCRF-CEM leukemia 6.85%
inactive: HCT-15 colon 14.1% | SNB-19 CNS 19% | PC-3 prostate 36.1% | SK-MEL-5 melanoma 34% | UACC-62 melanoma 54.3% | LOX IMVI melanoma 15.2% | SK-MEL-28 melanoma 85.9% | SK-MEL-2 melanoma 102% | EKVX NSCLC 57.9% | SN12C renal 23.9% | UO-31 renal 37.2% | TK-10 renal 71.9% | ACHN renal 69.3% | CAKI-1 renal 38.1% | MOLT-4 leukemia 20.6%

N/C(=N\C(N)=N\c1nc2ccccc2s1)c1cccc(Cl)c1
inactive: HCT-15 colon 32.1% | HT29 colon 95.1% | SNB-75 CNS 95.2% | SNB-19 CNS 97.1% | U251 CNS 48.3% | PC-3 prostate 45% | SK-MEL-5 melanoma 104% | UACC-62 melanoma 86.2% | LOX IMVI melanoma 44.1% | SK-MEL-28 melanoma 104% | SK-MEL-2 melanoma 100% | EKVX NSCLC 83.3% | SN12C renal 38.5% | UO-31 renal 33.2% | TK-10 renal 111% | ACHN renal 75.5% | CAKI-1 renal 33.2% | CCRF-CEM leukemia 73.3% | MOLT-4 leukemia 72.5%

O=C(c1ccccc1)N1N=C(c2ccc(-n3ccc(C(F)(F)F)n3)c(F)c2)CC1c1ccc[nH]1 (centres undefined)
inactive: HCT-15 colon 100% | HT29 colon 98.8% | SNB-75 CNS 98.4% | SNB-19 CNS 99.1% | U251 CNS 98.5% | PC-3 prostate 101% | SK-MEL-5 melanoma 103% | UACC-62 melanoma 101% | LOX IMVI melanoma 101% | SK-MEL-28 melanoma 111% | SK-MEL-2 melanoma 102% | EKVX NSCLC 100% | SN12C renal 101% | UO-31 renal 90.4% | TK-10 renal 99.2% | ACHN renal 110% | CAKI-1 renal 98.3% | CCRF-CEM leukemia 105% | MOLT-4 leukemia 98.8%

CN1C(=O)NC(c2ccc3c(c2)OCO3)C=C1c1ccccc1 (centres undefined)
inactive: HCT-15 colon 77.8% | HT29 colon 84.2% | SNB-75 CNS 80.2% | SNB-19 CNS 92.5% | U251 CNS 72% | PC-3 prostate 102% | SK-MEL-5 melanoma 99% | UACC-62 melanoma 89.8% | LOX IMVI melanoma 96.5% | SK-MEL-28 melanoma 106% | SK-MEL-2 melanoma 100% | EKVX NSCLC 95.4% | SN12C renal 89% | UO-31 renal 64.7% | TK-10 renal 85% | ACHN renal 105% | CAKI-1 renal 82.8% | CCRF-CEM leukemia 87.2% | MOLT-4 leukemia 94.3%

Cc1ccc(NC(C(=O)c2ccccc2)c2ccccc2)cc1 (centres undefined)
inactive: HCT-15 colon 86.4% | HT29 colon 46.9% | SNB-75 CNS 66.3% | SNB-19 CNS 47.9% | U251 CNS 29.7% | PC-3 prostate 37.6% | SK-MEL-5 melanoma 22.1% | UACC-62 melanoma 39.1% | LOX IMVI melanoma 50.5% | SK-MEL-28 melanoma 52.8% | SK-MEL-2 melanoma 36.1% | EKVX NSCLC 20.5% | SN12C renal 50.1% | UO-31 renal 78.9% | TK-10 renal 74.6% | ACHN renal 85% | CAKI-1 renal 66.7% | CCRF-CEM leukemia 65.2% | MOLT-4 leukemia 74.6%

O=[N+]([O-])CC(c1ccccc1F)c1c[nH]c2ccccc12 (centres undefined)
inactive: HCT-15 colon 39.3% | HT29 colon 23.6% | SNB-75 CNS 54.9% | SNB-19 CNS 80.5% | U251 CNS 65.6% | PC-3 prostate 87.5% | SK-MEL-5 melanoma 81.5% | UACC-62 melanoma 53.4% | LOX IMVI melanoma 61% | SK-MEL-28 melanoma 78.2% | SK-MEL-2 melanoma 57% | EKVX NSCLC 79.4% | SN12C renal 88.6% | UO-31 renal 71.9% | TK-10 renal 96.8% | ACHN renal 94.7% | CAKI-1 renal 59.2% | CCRF-CEM leukemia 69.7% | MOLT-4 leukemia 59%

N#Cc1c(NCc2ccccc2I)sc2c1CCCCC2
inactive: HCT-15 colon 94.8% | HT29 colon 99.8% | SNB-75 CNS 84.8% | SNB-19 CNS 97.7% | U251 CNS 90% | PC-3 prostate 98.8% | SK-MEL-5 melanoma 98.2% | UACC-62 melanoma 69.5% | LOX IMVI melanoma 91.1% | SK-MEL-28 melanoma 110% | SK-MEL-2 melanoma 105% | EKVX NSCLC 78.8% | SN12C renal 96.9% | UO-31 renal 79.7% | TK-10 renal 109% | ACHN renal 97.7% | CAKI-1 renal 74.8% | CCRF-CEM leukemia 94.4% | MOLT-4 leukemia 84.2%

Nc1nc(Nc2ccccc2SSc2ccccc2Nc2nc(N)nc(-c3cccs3)n2)nc(-c2ccsc2)n1
inactive: HCT-15 colon 56.7% | HT29 colon 98.7% | SNB-75 CNS 98.3% | SNB-19 CNS 87.7% | U251 CNS 53.1% | PC-3 prostate 57.2% | SK-MEL-5 melanoma 94.7% | UACC-62 melanoma 71% | LOX IMVI melanoma 35.9% | SK-MEL-28 melanoma 98.7% | SK-MEL-2 melanoma 99.1% | EKVX NSCLC 77.3% | SN12C renal 27.3% | TK-10 renal 118% | ACHN renal 65.3% | CAKI-1 renal 20% | CCRF-CEM leukemia 60.5% | MOLT-4 leukemia 63.2%
active: UO-31 renal -45.5%

CCCC/C=N/NC(=S)NCc1ccccc1
inactive: HCT-15 colon 95.8% | HT29 colon 101% | SNB-75 CNS 86% | SNB-19 CNS 95.9% | U251 CNS 97.1% | PC-3 prostate 86.1% | SK-MEL-5 melanoma 97.1% | UACC-62 melanoma 93.8% | LOX IMVI melanoma 97.3% | SK-MEL-28 melanoma 98.2% | SK-MEL-2 melanoma 106% | EKVX NSCLC 101% | SN12C renal 96.1% | UO-31 renal 93.3% | TK-10 renal 103% | ACHN renal 99.4% | CAKI-1 renal 100% | CCRF-CEM leukemia 99.1% | MOLT-4 leukemia 95%

COc1cc(/C(C)=C(\c2ccc(Cl)cc2)c2ccc(OCCN(C)C)cc2)ccc1F
active: HT29 colon 5.91%
inactive: HCT-15 colon 18.1% | SNB-75 CNS 65.4% | SNB-19 CNS 87.7% | U251 CNS 44.3% | PC-3 prostate 58.1% | SK-MEL-5 melanoma 44.2% | UACC-62 melanoma 50.3% | LOX IMVI melanoma 38.3% | SK-MEL-28 melanoma 64.5% | SK-MEL-2 melanoma 104% | EKVX NSCLC 81.2% | SN12C renal 73.8% | UO-31 renal 47.5% | TK-10 renal 72.1% | ACHN renal 87.4% | CAKI-1 renal 62.7% | CCRF-CEM leukemia 49.5% | MOLT-4 leukemia 42.4%

COc1ccc(NC(N)=NCCCOc2ccc(F)cc2)cc1
inactive: HCT-15 colon 92.2% | HT29 colon 36.6% | SNB-75 CNS 81.9% | SNB-19 CNS 81.5% | U251 CNS 85.7% | PC-3 prostate 66.8% | SK-MEL-5 melanoma 28% | UACC-62 melanoma 87.8% | LOX IMVI melanoma 89.8% | SK-MEL-28 melanoma 88.5% | SK-MEL-2 melanoma 93.7% | EKVX NSCLC 69% | SN12C renal 80.5% | UO-31 renal 86.7% | TK-10 renal 87.3% | ACHN renal 89.3% | CAKI-1 renal 94% | CCRF-CEM leukemia 82.9% | MOLT-4 leukemia 61%

COc1cc2oc(-c3cccc(C(=O)Nc4ccc5c(c4)OCO5)c3)cc(=O)c2c(O)c1OC
inactive: HCT-15 colon 93.6% | HT29 colon 76.3% | SNB-75 CNS 84.6% | SNB-19 CNS 72.1% | U251 CNS 55.8% | PC-3 prostate 72.3% | SK-MEL-5 melanoma 84% | UACC-62 melanoma 81.4% | LOX IMVI melanoma 88.2% | SK-MEL-28 melanoma 89.8% | SK-MEL-2 melanoma 89.9% | EKVX NSCLC 87% | SN12C renal 68.7% | UO-31 renal 82.1% | TK-10 renal 98.6% | ACHN renal 75.3% | CAKI-1 renal 76.9% | CCRF-CEM leukemia 97.2% | MOLT-4 leukemia 101%

CCOC(=O)CCN(CC(C)C)C(=S)Nc1ccccc1
inactive: HCT-15 colon 99.5% | HT29 colon 105% | SNB-75 CNS 105% | SNB-19 CNS 99.9% | U251 CNS 100% | PC-3 prostate 105% | SK-MEL-5 melanoma 102% | UACC-62 melanoma 99.8% | LOX IMVI melanoma 105% | SK-MEL-28 melanoma 106% | SK-MEL-2 melanoma 102% | EKVX NSCLC 100% | SN12C renal 98.3% | UO-31 renal 94.4% | TK-10 renal 104% | ACHN renal 101% | CAKI-1 renal 102% | CCRF-CEM leukemia 118% | MOLT-4 leukemia 100%

Cc1ccc(NC(=O)Cc2ccc(/C=C/C(=O)c3ncc[nH]3)cc2)cc1
active: HT29 colon 9.43% | U251 CNS 7.18% | CCRF-CEM leukemia 4.85%
inactive: HCT-15 colon 11% | SNB-75 CNS 22.2% | SNB-19 CNS 16.6% | PC-3 prostate 53.3% | SK-MEL-5 melanoma 73.9% | UACC-62 melanoma 66.2% | LOX IMVI melanoma 10.9% | SK-MEL-28 melanoma 86.9% | SK-MEL-2 melanoma 109% | EKVX NSCLC 82.4% | SN12C renal 13.5% | UO-31 renal 39.5% | TK-10 renal 78.4% | ACHN renal 73.1% | CAKI-1 renal 61.1% | MOLT-4 leukemia 23.5%

CCCOc1ccc(/C=N/Nc2cc(C)nc3ccc(Br)cc23)cc1
active: HCT-15 colon -20.9%
inactive: HT29 colon 26.5% | SNB-75 CNS 105% | SNB-19 CNS 101% | U251 CNS 25.7% | PC-3 prostate 87.6% | SK-MEL-5 melanoma 100% | UACC-62 melanoma 96.1% | LOX IMVI melanoma 59.9% | SK-MEL-28 melanoma 102% | SK-MEL-2 melanoma 93% | EKVX NSCLC 81.7% | SN12C renal 84.4% | UO-31 renal 72.6% | TK-10 renal 111% | ACHN renal 97.7% | CAKI-1 renal 91.3% | CCRF-CEM leukemia 28.3% | MOLT-4 leukemia 73.9%
